Laboratory results as given in ChEMBL document CHEMBL4513216, “Probing the Open Global Health Chemical Diversity Library for Multistage-Active Starting Points for Next-Generation Antimalarials” (ACS Infect Dis, 2020).
In all, about 69,000 compounds went through this assay and about 8,600 (12%) showed an effect of 50% or more. Many of the other results were omitted from the sample, so strong results are more common in it than they were.

These compounds were tested on Plasmodium berghei (assay: Screen against P. berghei liver stage (PbLuc), transformed with Luciferase, at 10uM). Conditions: tested at 10 uM.
Type: functional, HepG2

| SMILES | INHIBITION [%] |
| --- | --- |
| CCn1cc(CN2CCN(CC(O)c3cc(C)ccc3C)CC2)c(C)n1 (centres undefined) | 43.6 |
| CN1CCC(NC(=O)c2cc(F)cc(Cl)c2O)C1=O (centres undefined) | 26.5 |
| CCN(CC)CCCNc1nccc(-c2cn(C)nc2C)n1 | 43.9 |
| CCNC(=O)CN(CC)C(=O)Cc1csc(C(C)C)n1 | 81.6 |
| COc1cccc(C2=CCN(CCN3CCOC3=O)CC2)c1 | 9.37 |
| COc1ccc(CN2CCCC2)cc1Oc1ccc2c(c1)CC(CN)O2 (centres undefined) | -27 |
| Cn1ncc2c1NC(=O)CC2c1cccs1 (centres undefined) | -3.77 |
| COCc1ccc(C(=O)N2CCCN(Cc3ccc(F)cc3)CC2)s1 | 14.3 |
| CCN(CC)C(=O)CN1CCCC1c1nc(C)c2c(n1)N(C)C(=O)CC2 (centres undefined) | -0.55 |
| Cc1cnc(CN(C)C2CCN(Cc3ccc(Cl)s3)C2)o1 (centres undefined) | 60 |
| CC(=O)NCC(=O)N1Cc2cc(-c3cc[nH]n3)ccc2C1c1cnco1 (centres undefined) | 71.8 |
| Cc1ccc(CNC(=O)CN2CCOC(Cn3cncn3)C2)s1 (centres undefined) | 5.03 |
| CCc1cc(=O)n(CC(=O)N2CCCC2)c(-c2ccccc2)n1 | 4.35 |
| N#Cc1cnc2ccccc2c1N1CCC(C(=O)O)CC1 | 35.7 |
| COc1cccc2c1OCC(C(=O)NCCc1nnc(N)s1)C2 (centres undefined) | 43.4 |
| CNC(=O)C1CN(C(=O)COc2ccccc2)Cc2cn(C)nc21 (centres undefined) | 42.6 |
| COC1CCN(CC(=O)NCc2ccc(OCC(N)=O)cc2)CC1 | 2.45 |
| Cc1c(C(=O)NCCC(=O)N2CCCC2)cccc1-c1ccccn1 | 71.4 |
| CC(NCc1ccc(Cl)o1)c1nnc2n1CCCC2 (centres undefined) | 15.1 |
| Cc1ncsc1CN1CC[C@H]2OCC[C@@]2(C(=O)NC(C)C)C1 | 11.1 |
| Cc1ccn(-c2ccccc2NCc2cccnc2C)n1 | -11.8 |
| CNC(=O)[C@@H]1CN(C(=O)C(C)C)C[C@H]1c1ccnc(N2CCCC2)n1 | 21.7 |
| Cc1cc(N(C)C)nc(N2CCn3c(nnc3C3CC3)C2)n1 | 21.2 |

| SMILES | INHIBITION [%] |
| --- | --- |
| CN(C)S(=O)(=O)NCc1cccnc1Oc1ccccc1F | 5.46 |
| CC1CCc2nc(NS(=O)(=O)c3cnn(C)c3)sc2C1 (centres undefined) | 33.4 |
| COCCCNC(=O)CN1CCSC(c2ccccc2)C1 (centres undefined) | 3.88 |
| O=C(C1CC1)N1CCC2(CC1)COCCN2Cc1ccc(F)cc1 | 68.4 |
| CO[C@@H]1CC[C@@H](NC(=O)c2ccc(OCCN3CCCC3)cc2)[C@H]1O | 34.25 |
| Cc1cnn(CC(C)NCc2ccc(S(C)(=O)=O)cc2)c1 (centres undefined) | 56.3 |
| CC(=O)NCCNC(=O)CN1CCCCC1Cn1cncn1 (centres undefined) | -15.5 |
| Cc1cc(C)n(CC2CN(c3ccc(C#N)cn3)CCO2)n1 (centres undefined) | 23.7 |
| O=C(c1cccc2c1OCO2)N1CCCC(n2cccn2)C1 (centres undefined) | 28.5 |
| Cc1ccc(=O)n(CC2(O)CCN(Cc3cnn(C)c3)CC2)n1 | -3.31 |
| COc1ccc(OCC(O)CN2CCN(c3nccs3)CC2)cc1 (centres undefined) | 8.9 |
| Cc1nc(CN2CCN(CC3CCOC3)Cc3cccnc32)cs1 (centres undefined) | 41 |
| CC(c1nc(C2CC2)no1)N1CCN(CCCN2CCCC2=O)CC1 (centres undefined) | -2.53 |
| O=C1CCC2(CCN(Cc3cscn3)CC2)CN1CC1CCCO1 (centres undefined) | -23.5 |
| C[C@]1(O)CN(Cc2ncccc2F)CC[C@@H]1Oc1ccccc1 | 24.4 |
| Cc1nc(C)c(CN2CCOC[C@H](Oc3ccccc3)C2)s1 | 71.4 |
| N#Cc1cccc(OCC(=O)N(Cc2ccncc2)C2CC2)c1 | 59.1 |
| O=C(c1ccc[nH]1)N1CCO[C@]2(CCC[C@@H]2COc2cccnc2)C1 | -34.7 |
| O=c1c2ccccc2nnn1CN(CC1CCOC1)C1CC1 (centres undefined) | -5.92 |
| CNC(=O)c1cn2cc(-c3ccccc3Cl)n(CC=C(C)C)c(=O)c2n1 | 61.9 |
| CC(C)COCCC(=O)Nc1cccnc1-n1cncn1 | 14.4 |
| O=C(CN1CCC(c2ccnn2CCO)CC1)NCC1CC1 | 33.3 |
| Cc1nnc2ccc(N3CCN(CCc4ccccn4)CC3)nn12 | -57.4 |

| SMILES | INHIBITION [%] |
| --- | --- |
| CN(CCc1ccccn1)C(=O)C(c1cccnc1)N1CCOCC1 (centres undefined) | -29.2 |
| FC(F)(F)c1nc(NC2CCc3ncnn3C2)c2ccccc2n1 (centres undefined) | 2.25 |
| CC(C)N1CCC(CC(=O)N2CCC(C(O)c3nccn3C)CC2)CC1 (centres undefined) | 46.7 |
| Cc1nc2n(n1)CC(NCCC(=O)Nc1cc(C)on1)CC2 (centres undefined) | -3.2 |
| CCNC(=O)CNC(=O)c1nc(C2CC2)n(-c2ccccc2Cl)n1 | -37.6 |
| CN1CCC(C)(CNC(=O)c2ccc(SCc3cccnc3)cc2)CC1 | 34 |
| CCOC(=O)COc1cccc(NC(=O)C2COCCO2)c1 (centres undefined) | 8.24 |
| CC(C)CNC(=O)[C@H]1C[C@H]2CN(C(=O)NCCc3ccccc3)C[C@@H]1O2 | 20.5 |
| Cc1ncsc1CN1C[C@@H]2CC[C@H]1CN(Cc1ccccc1)C2 | 15.5 |
| CSc1[nH]nc(NC(=O)c2cccnc2)c1C#N | -35.5 |
| O=S(=O)(CCN1CCN(c2ccccc2O)CC1)c1ccc(Br)cc1 | 18.9 |
| Cc1ccccc1CC1(CO)CCCN(c2ncccc2C#N)C1 (centres undefined) | 56.8 |
| C=C/C=c1\c(=C/C)oc2c(NCc3ccccc3)ncnc12 | 60.3 |
| Cc1ccc(C(=O)N2Cc3c(CN4CCCCC4)nn(C)c3C2)cc1F | -31 |
| Fc1cccc(CN2C[C@@H]3CN(Cc4ccccn4)C[C@@H]3C2)c1 | 18.6 |
| CCCN1CCN(C(=O)c2ccc3nc(C)oc3c2)[C@H]2CS(=O)(=O)C[C@H]21 | 33 |
| Cc1cc(C(=O)N2CCC(n3nc(C)cc3C)C2)c2ccc(F)cc2n1 (centres undefined) | 37.3 |
| C[C@@H]1CN(Cc2cc3ccccc3n2C)CC[C@]1(C)O | -13.6 |
| CC(C)OCCN(C)C(C)c1cccc(S(N)(=O)=O)c1 (centres undefined) | 26.3 |
| CN(Cc1cccnc1)C[C@@H]1OC[C@H]2CN(Cc3ccco3)CC[C@H]21 | 8.03 |
| Cc1ccc(-c2nc(CC3CCN(C)CC3)no2)cc1N1CCNC1=O | 14.1 |
| Cc1nc(CN2CCC3(CC2)C(=O)N(C)CCN3C)cs1 | 31.5 |
| Cn1nc(Cn2cccn2)c2c1CN(Cc1ccoc1)C2 | 20.1 |

| SMILES | INHIBITION [%] |
| --- | --- |
| O=C(CCCOCc1ccccc1)N1CCCC(c2ncc[nH]2)C1 (centres undefined) | 6.11 |
| O=C(Cc1ccn[nH]1)Nc1cncc(Br)c1O | 22.6 |
| CCc1ccc(C(=O)N2CCN(Cc3ccc(F)cc3)CC2)s1 | 68.5 |
| O=C(c1ccc(-c2cn[nH]c2)nc1)N1CCC(N2CCOCC2)CC1 | 10.1 |
| COc1ccccc1C(C)Nc1ncc(C(N)=O)cc1Cl (centres undefined) | -7.25 |
| O=C(C1CCOC1)N1CCc2ncnc(NC3CCC3)c2CC1 (centres undefined) | 51.3 |
| Cc1ccccc1CN(CCN(C)C)Cc1ccc(S(C)(=O)=O)cc1 | 40.4 |
| Cc1cn[nH]c1C1COCCN1Cc1cscn1 (centres undefined) | 25.85 |
| COc1ccc(-c2nccn2C[C@@H]2CCCN3CCCC[C@H]23)cc1 | 65.3 |
| CCc1cc(N(C)CCCO)n2nccc2n1 | 19.4 |
| Cc1nc(C)n(CC2CCCN2c2ncnc3c2CCC3)n1 (centres undefined) | 26.9 |
| Cc1cnn(CCCNC(=O)CCC2CCCCN2C)c1 (centres undefined) | 35.1 |
| CC(=O)N1N=C(Cc2ccccc2)OC1C(=O)NCC(C)C (centres undefined) | -21.1 |
| CCOCc1cnc2n1CCN(C(=O)Cc1ccccn1)C2C (centres undefined) | 37.8 |
| Cc1cccc(-c2noc(Cn3nc(C(N)=O)ccc3=O)n2)c1 | 56 |
| COc1ccc(CCN2CCCC(CN(C)Cc3[nH]cnc3C)C2)cc1 (centres undefined) | 16.3 |
| O=C(Cc1ccccc1)N1CCN(Cc2noc(C3CC3)n2)CC1 | 1.77 |
| COc1ccc(-n2ccc(C(=O)N(C)C(C)C3(C)CC3)n2)cc1 (centres undefined) | 29.1 |
| Cc1cn2nc(N3CCCC3Cn3nc(C)nc3C)sc2n1 (centres undefined) | -39.7 |
| CC(C)c1nc2n(n1)CC(NCc1cc3ccccc3o1)CC2 (centres undefined) | 43.2 |
| CCC(=O)c1ccccc1NN1c2ccccc2C(=O)C1(C)OC (centres undefined) | 17.6 |
| Cc1nc(C)n(CC2CN(Cc3cc(C#N)ccc3F)CCO2)n1 (centres undefined) | 51.1 |
| CC(O)CN(C)c1cc(C(F)(F)F)nc(-c2cccnc2)n1 (centres undefined) | 16.6 |

| SMILES | INHIBITION [%] |
| --- | --- |
| O=C1COc2cccc(OCc3ccccn3)c2N1 | 12.3 |
| COCCN1CCC2(CC1)CC(N1CCOCC1)c1cc(C)ccc12 (centres undefined) | 87.4 |
| CC(C)(C)CN[C@@H]1CO[C@H](CNC(=O)Nc2ccccc2)[C@H]1O | 41.1 |
| c1cncc(COc2ccccc2CNC2CCc3ncnn3C2)c1 (centres undefined) | -4.823 |
| O=C(NCc1nc(NC2CCCC2)c2cc(Cl)ccc2n1)c1cncs1 | 68.6 |
| CN(C)CCN1CC2(CCC1=O)CCN(C(=O)c1ccn(C)n1)CC2 | 35.1 |
| CCN(c1cccc(F)c1)S(=O)(=O)c1cc(C(=O)O)cc2c1CCC2 | 38.6 |
| Cn1cc(CN2CCO[C@@H]3CN(C4CCCC4)C[C@@H]3C2)cn1 | 41.2 |
| CCN1CCN(Cc2coc(-c3cccc(F)c3)n2)CC1 | 65.2 |
| CCN(CC)S(=O)(=O)c1ccc(CNC(=O)N2CCCCCC2)cc1 | 54.3 |
| Cc1cc(-c2cnc(N3CCSCC3)nc2C(C)C)on1 | 50.8 |
| O=C1NC(=O)c2c3c(nc(O)c21)CCCC3 | 29.3 |
| N#Cc1ccc(N2CCC3(CC2)CC(Oc2cccnc2)CO3)cc1 (centres undefined) | 73.3 |
| CCCC(NC(=O)c1ccc(C)cc1C)c1nnn[nH]1 (centres undefined) | 43.1 |
| O=C(NCC(F)F)c1cnc(C2CCCN2)cn1 (centres undefined) | 61.05 |
| COc1cccc2sc(OC3CN(C(=O)C4=COCCO4)C3)nc12 | 13.3 |
| Cc1nnc(Nc2cccc(C3CCN(CCO)CC3)n2)s1 | 13.6 |
| O=C(Cn1cc(-c2ccccc2)ncc1=O)Nc1ccncc1 | 0.547 |
| CCc1noc(C(C)N2CCCN(Cc3noc(C4CC4)n3)CC2)n1 (centres undefined) | 15.7 |
| Cc1ncsc1C(=O)NC1CCN(Cc2ccc(C(F)(F)F)cc2)CC1 | 62.6 |
| CC(C)CN1CCC2(C=C(C(=O)N(C)C)c3ccccc32)CC1 | 30.3 |
| COc1ncc(NC(=O)Nc2cc(C)ccc2OC)cn1 | 42.6 |
